Screens as filed in PubChem BioAssay.
H9c2 protect: modulators protecting cardiomyocytes from myocardial damage. 0.63% of 360,000 active. H9c2 cardiomyocytes, H2O2 injury protection, ATPLite, 2 h. protection from H2O2 cell death, % at 20 µM;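 active = compounds giving at least 50% protection of heart cells from peroxide-induced death in the single-dose screen, raw or plate-pattern-corrected value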
CRFR2-BP antag: antagonists of CRF-binding protein/CRF-R2 receptor complex. HEK293 CRF-R2/CRF-BP, CRF-induced calcium fluorescence. inhibition, % at 11.8 µM. 0.59% of 350,000 active;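 active = inhibition of the ligand-induced calcium signal above about 50% at the single tested concentration, limit read from the data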
H9c2 TAG inh: inhibitors of triacylglycerol accumulation | H9c2 cells, Nile Red lipid (TAG) fluorescence; cells loaded with 200 µM oleic acid | inhibition, % at 12.5 µM | 0.66% of 230,000 active;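 active = pattern-corrected inhibition of lipid staining of at least 50% with the nuclear-stain viability signal not falling by more than 50%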
SKN-1 inh: blocks SKN-1 activity in C. elegans; inhibition, % at 21.8 µM; 0.49% of 360,000 active; AID 624304; C. elegans VP596 Pgst-4::GFP/RFP ratio, acrylamide-induced, 24 h;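 active = interference check ratio from 0.5 to 1.5 plus GFP to RFP signal ratio inhibition reaching or exceeding a fixed threshold, cut at about 30% in these data, passing the limit was not always enough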
iPSC survival up: hiPSC single-cell survival enhancement; survival enhancement, % at 20 µM; 0.044% of 360,000 active; AID 602274; ATPlite luminescence; 100% = ROCK inhibitor wells, 0% = DMSO; in the data active = survival enhancement above about 18%;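 note: cells exposed to compounds for 16 hours before the ATP read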
CRFBP-R2 agonist: CRF-BP/CRF-R2 complex agonism | HEK293 CRF-R2/CRF-BP, calcium dye fluorescence (FLIPR); percent of saturating CRF peptide response | activation, % at 13.2 µM | 0.46% of 350,000 active;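 active = activation of at least 50%, plus an integration ratio under a set limit after plate pattern correction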
A number is an active result; n = inactive; x = no result shown. Most compounds without a hit are left out; they make up all but 2.5% or so of the library.

SMILES	H9c2 protect	CRFR2-BP antag	H9c2 TAG inh	SKN-1 inh	iPSC survival up	CRFBP-R2 agonist
CCCn1c(CCC(=O)O)nc2cc(S(=O)(=O)N3CCCC3)ccc21	n	n	n	n	n	n
Cc1ccc(CNC(=O)c2ccc(N3CCC4(CC3)CC(c3cccc(Br)c3)=NO4)c(NC(=O)c3cccc(C)c3)c2)cc1	n	n	n	n	n	n
O=C(C(=O)N(C1CCCCC1)C1CCCCC1)c1ccccc1	x	x	x	n	x	x
CCN(CC)C(=O)CCn1nc(-c2ccc(C)cc2)c2ccccc2c1=O	n	n	x	n	n	n
COc1cc(/C=C2/C(=O)NN(c3cccc(C)c3)C2=O)ccc1OC(=O)c1ccco1	n	n	x	n	n	54
CCOC(=O)c1ccc(NC(=O)c2nc[nH]c2C(=O)NCCCCCNC(=O)OC(C)(C)C)cc1	79.2	n	n	n	n	n
Cc1ccc(C)c(Cn2nc(-c3ccccc3)ccc2=O)c1	n	n	x	n	n	n
O=C(Cn1ncc(Cl)c(Cl)c1=O)c1ccc2c(c1)OCCO2	n	n	n	n	n	n
O=c1cc(-c2ccc(C3CCCCC3)cc2)[nH][nH]1	n	n	x	n	n	n
CCOC(=O)C(Cc1cc(C(C)=O)ccc1OCC)C(=O)OCC	n	n	n	38	n	n
CCSc1nc2ccccc2n1CC(=O)N1CCCCC1	n	85.7	n	n	n	n
CCOCCCN(Cc1cc2cc(C)cc(C)c2[nH]c1=O)C(=O)N(CC)CC	n	52	n	n	n	n
COc1ccccc1CCNC(=O)c1c(N)[nH]c(C(=O)c2ccccc2)c1-c1ccc(Br)cc1	x	x	x	n	n	x
CC1C(=O)N(Cc2cn(CC3CCCCC3)nn2)CCS(=O)(=O)N1Cc1ccc(-c2ccc(Cl)cc2)cc1 (stereo unspecified)	n	n	n	n	n	n
O=C(Nc1cc(=O)c2ccccc2o1)N1CCCCC1	104.2	n	x	n	n	n
Cc1cccc(NC(=O)CCC(=O)N/N=C/c2ccc(O)cc2O)c1	69	n	x	n	n	n
CC(=O)Nc1ccc(NC(=O)COc2ccc(-c3ccc(C#N)cc3)cc2)cc1	n	n	n	n	n	n
Cc1ccccc1C(=O)NC(=S)NCC1CCCO1 (stereo unspecified)	n	n	n	n	n	n
Cc1ccc(-n2nc3c(=O)n(CC(=O)NCc4cccs4)nc(C)c3c2C)cc1	n	64	x	n	n	n
C=CCC[C@@H](Cc1ccc(F)cc1)C(=O)OC[C@H](C)NC(=O)[C@@H](CC=C)CC(=O)N[C@@H](CO)Cc1ccccc1	n	n	n	n	n	n
N#CCC(=O)Nc1ccc(C(=O)OCC(=O)c2ccc3c(c2)NC(=O)CO3)cc1	n	n	n	n	n	n
Oc1c(C(c2ccccc2)N2CCCCC2)ccc2ccccc12 (stereo unspecified)	n	n	n	n	n	n
COCCCNC(=O)CCn1c(=O)c2ccccc2n(CC(=O)NCCC2=CCCCC2)c1=O	n	n	n	n	n	n
C/C(=C\C(=O)c1ccccc1)NCc1ccc(F)cc1	n	n	n	33	n	n
COc1ccc(S(=O)(=O)N2CCOc3ccccc32)cc1	n	n	x	n	n	n
SMILES	H9c2 protect	CRFR2-BP antag	H9c2 TAG inh	SKN-1 inh	iPSC survival up	CRFBP-R2 agonist
Cc1cc(NC(=O)c2ccco2)ccc1-n1cnnn1	n	n	n	61	n	n
CCOC(=O)C1=C(CSc2nc(-c3ccccc3)ccc2C#N)OC(N)=C(C#N)C1c1ccc(OC)cc1 (stereo unspecified)	n	n	n	43	n	50
CCOc1ccc(NS(=O)(=O)c2ccc(C(=O)N3CCCC(C)C3)cc2)cc1 (stereo unspecified)	n	n	n	n	n	54.9
O=c1c(O)c(-c2ccccc2)oc2cc(O)ccc12	78.7	x	n	n	n	x
CC(=O)N=C1SC2CS(=O)(=O)CC2N1c1cccc(Cl)c1Cl (stereo unspecified)	n	n	n	40	n	n
Cc1nn(CC(=O)NC2(C#N)CCCCC2)c(C)c1[N+](=O)[O-]	n	n	n	n	n	n
CCOc1ccc(-c2cc(NC(=O)c3c(F)cccc3F)c(C(=O)O)s2)cc1	n	n	x	n	n	n
c1ccc(-c2ccc(-c3nc(-c4cccnc4)no3)cc2)cc1	n	n	x	43	n	n
Cc1noc(C)c1CSCc1ccc(Cl)cc1	n	76	x	n	n	n
CN(Cc1ccc(Cl)s1)C(=O)CCl	n	n	65.4	n	n	n
CCc1ccc(-c2nc(-c3ccncc3)no2)cc1	n	n	x	48	n	n
Cc1cc(C)cc(C(=O)Nc2cccnc2Cl)c1	n	68.0	x	n	n	n
CC1CCN(S(=O)(=O)c2ccc(C(=O)Nc3ccccn3)cc2)CC1	n	n	n	n	n	n
COc1ccccc1NC(=O)c1cnc(SCC(=O)NCC2CCCO2)n(C)c1=O (stereo unspecified)	n	n	n	n	n	n
CCN(CC)C(=O)Cn1c(=O)c2ccccc2n2c(=S)sc(-c3cccc(C)c3)c12	n	n	x	n	n	55
COc1cc(/C=C2\SC(=S)N(C(C(=O)O)c3ccccc3)C2=O)ccc1O (stereo unspecified)	n	n	n	n	n	52.7
Cc1cc(C)c2nc(NC(=O)c3ccc4c(=O)n5c(nc4c3)CCCCC5)sc2c1	n	59	x	n	n	n
CCCCNC(=O)C(NC(=O)c1cccnc1OC)C(=O)c1ccccc1 (stereo unspecified)	x	x	x	n	x	x
CCN(CC)S(=O)(=O)c1cccc(C(=O)N/N=C/c2cccc(O)c2O)c1	n	n	n	n	n	n
CCOC(=O)c1ccccc1NC(=O)c1ccc2c(=O)n3c(nc2c1)CCCCC3	51	n	n	n	n	n
Cc1ccc2c3c(cccc13)-c1ccccc1C2=O	n	n	x	n	n	n
COc1cc2nc(/C=C/c3ccc(N(C)C)cc3)sc2cc1SC	n	n	x	n	n	332
Cc1ccc(OCC(=O)NCc2n[nH]c(=O)c3ccccc23)cc1	70.6	n	n	n	n	n
Cc1cc(C)n(C(=O)CN(C)S(=O)(=O)c2ccc([N+](=O)[O-])cc2)n1	n	n	x	n	n	n
CC1CC(C)CN(C(=O)c2ccncc2)C1 (stereo unspecified)	n	n	n	n	n	n
COc1ccc2[nH]c(=O)c(CNC3CCCCC3)cc2c1	57	n	x	n	n	n
CC1CCCC(C)N1C(=O)COC(=O)COc1ccc(C#N)cc1 (stereo unspecified)	n	72	n	n	n	n
